Drawing on the supplement of paper PMC12297408, this text covers gametocyte viability for 36 compounds.

Where a name gives a salt, the structure may show the parent alone. The campaign covered roughly 1,300 compounds. About 40 (3%) showed activity. The list comes from a sample in which actives are over-represented; it also holds similar structures and randomly drawn compounds. A number with no mark means an inactive call.

In the assay the test system is Plasmodium falciparum NF54/iGP1_RE9H ulg8 stage V gametocytes. Put plainly: gametocyte viability (luciferase signal relative to DMSO control) (% of DMSO control); higher = less gametocytocidal activity, active = 50 or less. The conditions noted are these: exposure time: 72 h. A digest of the protocol: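 NF54/iGP1_RE9Hulg8 stage V gametocytes (day 12; ~2.5% gametocytemia, 3% hematocrit) were incubated with compounds at 10 µM or 1 µM final, in one well each, for 72 h at 37 °C in medium with 0.5% Albumax II. Luminescence after D-luciferin addition was read on an IVIS Lumina II. Viability refers to the mean of plate DMSO vehicle wells.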

For `O=C1OC(CN2CCOCC2)CN1/N=C/c1ccc([N+](=O)[O-])o1` (configuration not stated) [Furaltadone hydrochloride], the gametocyte viability runs as follows: (concentration: 1 µM) 89.7; (concentration: 10 µM) 93.4.
The corresponding values for `CC(C)(Sc1cc(C(C)(C)C)c(O)c(C(C)(C)C)c1)Sc1cc(C(C)(C)C)c(O)c(C(C)(C)C)c1` [Probucol] are 84.2 and 85.2.
On to `CCOC(=O)[C@H](CCc1ccccc1)N[C@@H](C)C(=O)N1CCC[C@H]1C(=O)O` [Enalapril maleate], for which the gametocyte viability (concentration: 1 µM) is 81.9 and the gametocyte viability (concentration: 10 µM) was 86.7.
Regarding `Clc1ccc(C(Cn2ccnc2)OCc2c(Cl)cccc2Cl)c(Cl)c1` (configuration not stated) [Isoconazole], the gametocyte viability reads like this: (concentration: 1 µM) 91.2; (concentration: 10 µM) 90.9.
With `C[N+]1(C)CCC(=C(c2ccccc2)c2ccccc2)CC1` [Diphemanil methylsulfate], the gametocyte viability by setting is: (concentration: 1 µM) 87; (concentration: 10 µM) 83.
Turning to `NC(=O)N/N=C/c1ccc([N+](=O)[O-])o1` [Nitrofural], the gametocyte viability reads like this: (concentration: 1 µM) 90.1; (concentration: 10 µM) 89.1.
As to `NNC(=O)c1ccncc1` [Isoniazid], the gametocyte viability is 80.8 (concentration: 1 µM) and 83.4 (concentration: 10 µM).
For `Cc1c(C)c2c(c(C)c1O)CCC(C)(COc1ccc(CC3SC(=O)NC3=O)cc1)O2` (configuration not stated) [Troglitazone], the gametocyte viability is 81.7 (concentration: 1 µM) and 76.3 (concentration: 10 µM).
For the compound `COc1cc2ncnc(Nc3ccc(F)c(Cl)c3)c2cc1OCCCN1CCOCC1` [Gefitinib], the gametocyte viability runs as follows: (concentration: 1 µM) 95.8; (concentration: 10 µM) 85.9.
Take `Cc1c(-c2ccccc2)oc2c(C(=O)OCCN3CCCCC3)cccc2c1=O` [Flavoxate hydrochloride]: the gametocyte viability is 92 (concentration: 1 µM) and 87 (concentration: 10 µM).
The corresponding values for `COc1ccccc1N1CCN(CCCNc2cc(=O)n(C)c(=O)n2C)CC1` [Urapidil hydrochloride] are 75.6 and 48.5 (active).
On to `CN1CCN(C(c2ccccc2)c2ccc(Cl)cc2)CC1` (configuration not stated) [Chlorcyclizine hydrochloride], for which the gametocyte viability (concentration: 1 µM) was 96.9 and the gametocyte viability (concentration: 10 µM) is 91.7.
Turning to `CC(=O)c1ccc2c(c1)N(CCCN1CCC(CCO)CC1)c1ccccc1S2` [Piperacetazine], the gametocyte viability is 79.4 (concentration: 1 µM) and 80.8 (concentration: 10 µM).
In the same order, the values of `CN(C)CCOC(C)(c1ccccc1)c1ccccn1` (configuration not stated) [Doxylamine succinate] are 87.8 and 87.7.
The corresponding values for `CN(N=O)C(=O)N[C@H]1C(O)O[C@H](CO)[C@@H](O)[C@@H]1O` (mixture of isomers) [Streptozotocin] are 84.7 and 92.1.
The corresponding values for `COc1cc(-c2ccc(N=Nc3ccc4c(S(=O)(=O)O)cc(S(=O)(=O)O)c(N)c4c3O)c(OC)c2)ccc1N=Nc1ccc2c(S(=O)(=O)O)cc(S(=O)(=O)O)c(N)c2c1O` [Chicago sky blue 6B] are 80.1 and 82.1.
`CCCCCCC[N+](CC)(CC)CCCCc1ccc(Cl)cc1` [Clofilium tosylate]: the gametocyte viability runs as follows: (concentration: 1 µM) 97.3; (concentration: 10 µM) 47.8 (active).
With `c1ccc(CNc2ncnc3nc[nH]c23)cc1` [Aminopurine, 6-benzyl], the gametocyte viability is 69.7 (concentration: 1 µM) and 43.9 (active) (concentration: 10 µM).
For the compound `CCCNC(C)C(=O)Nc1c(C)csc1C(=O)OC` (configuration not stated) [Articaine hydrochloride], the gametocyte viability is 81.9 (concentration: 1 µM) and 83 (concentration: 10 µM).
As to `Clc1ccc(Nc2nnc(Cc3ccncc3)c3ccccc23)cc1` [Vatalanib], the gametocyte viability reads like this: (concentration: 1 µM) 89.2; (concentration: 10 µM) 69.1.
The corresponding values for `C[C@]12CC[C@@H]3c4ccc(O)cc4CC[C@H]3[C@@H]1CCC2=O` [Estrone] are 99.2 and 96.4.
In the same order, the values of `CN1CCN(CCCN2c3ccccc3Sc3ccc(S(=O)(=O)N(C)C)cc32)CC1` [Thioproperazine dimesylate] are 81.7 and 52.8.
In the case of `CC(=O)O[C@H]1C[C@@H]2CC[C@@H]3[C@H](CC[C@@]4(C)[C@H]3C[C@H]([N+]3(C)CCCCC3)[C@@H]4OC(C)=O)[C@@]2(C)C[C@@H]1N1CCCCC1` [Vecuronium bromide], the gametocyte viability was 85.2 (concentration: 1 µM) and 93.1 (concentration: 10 µM).
Turning to `CCCc1nc(C)c2c(=O)nc(-c3cc(S(=O)(=O)N4CCN(CC)CC4)ccc3OCC)[nH]n12` [Vardenafil], the gametocyte viability is 70.1 (concentration: 1 µM) and 43.9 (active) (concentration: 10 µM).
In the case of `CCc1ccc(CCOc2ccc(CC3SC(=O)NC3=O)cc2)nc1` (configuration not stated) [Pioglitazone], the gametocyte viability reads like this: (concentration: 1 µM) 86; (concentration: 10 µM) 88.2.
In the case of `COC1=CC(=O)C[C@@H](C)[C@]12Oc1c(Cl)c(OC)cc(OC)c1C2=O` [Griseofulvin], the gametocyte viability by setting is: (concentration: 1 µM) 89.3; (concentration: 10 µM) 84.6.
For `CN(C)CCc1c[nH]c2ccc(C[C@H]3COC(=O)N3)cc12` [Zolmitriptan], the gametocyte viability is 83.8 (concentration: 1 µM) and 81.7 (concentration: 10 µM).
The corresponding values for `CCOC(=O)O[C@]1(C(=O)COC(=O)CC)CC[C@H]2[C@@H]3CCC4=CC(=O)C=C[C@]4(C)[C@H]3[C@@H](O)C[C@@]21C` [Prednicarbate] are 91.7 and 90.6.
For the compound `Oc1c(Cl)cc(Cl)c2cccnc12` [Chloroxine], the gametocyte viability is 83.4 (concentration: 1 µM) and 84.2 (concentration: 10 µM).
Consider `O=C1NCCN1CCN1CCC(c2cn(-c3ccc(F)cc3)c3ccc(Cl)cc23)CC1` [Sertindole], for which the gametocyte viability runs as follows: (concentration: 1 µM) 97.7; (concentration: 10 µM) 82.3.
Consider `Fc1ccc(C(c2ccc(F)cc2)N2CCN(C/C=C/c3ccccc3)CC2)cc1` [Flunarizine dihydrochloride], for which the gametocyte viability is, setting by setting: (concentration: 1 µM) 81.5; (concentration: 10 µM) 95.1.
As to `N=C(N)NCc1cccc(I)c1` [Iobenguane sulfate], the gametocyte viability is 99.3 (concentration: 1 µM) and 100 (concentration: 10 µM).
In the same order, the values of `O=C(O)[C@H]1/C(=C/CO)O[C@@H]2CC(=O)N21` [Potassium clavulanate] are 91.1 and 87.4.
As for `Cc1cc(NC(=O)C2=C(O)c3ccccc3S(=O)(=O)N2C)no1` [Isoxicam], the gametocyte viability (concentration: 1 µM) is 82.8 and the gametocyte viability (concentration: 10 µM) is 81.8.
On to `CCOC(=O)[C@H](CCc1ccccc1)N[C@@H](C)C(=O)N1Cc2ccccc2C[C@H]1C(=O)O` [Quinapril HCl], for which the gametocyte viability runs as follows: (concentration: 1 µM) 98.4; (concentration: 10 µM) 98.4.
`O=C1c2c(O)cccc2Cc2cccc(O)c21` [Anthralin]: the gametocyte viability runs as follows: (concentration: 1 µM) 89.3; (concentration: 10 µM) 86.9.
